# The panel holds about 79,000 compounds, 15% with a hit somewhere; the sample as a whole holds those more often. Unmarked numbers belong to inactive results. Calls of active or inactive are those of the source. No stated cut-off is given here; in the data, active means growth inhibition above about 70%; inactive means the rest.
# Tests used:
# [1] = NCI Yeast Anticancer Drug Screen. Data for the rad50 strain (AID 155);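 further: 0% = growth of vehicle-only cultures of the same strain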; conditions: S. cerevisiae rad50 strain growth inhibition, active compounds read high
# In short: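 A DNA repair-deficient yeast mutant serves as the test organism; compound-induced growth inhibition is calculated against vehicle-treated cells.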
# [2] = NCI Yeast Anticancer Drug Screen. Data for the mec2-1 strain (AID 157); conditions: S. cerevisiae mec2-1 strain, active compounds read high
# In short: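 Mutant yeast (mec2-1) grown with compound; growth inhibition relative to vehicle control reported.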
# [3] = NCI Yeast Anticancer Drug Screen. Data for the sgs1 mgt1 strain (AID 161);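 further: 0% = growth of cultures given vehicle only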; conditions: S. cerevisiae sgs1 mgt1 strain, active compounds read high
# In short: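 Compounds are added to genetically altered yeast, and growth is compared with cultures given vehicle alone to give percent inhibition.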
# [4] = NCI Yeast Anticancer Drug Screen. Data for the cln2 rad14 strain (AID 165);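 further: 0% = growth equal to vehicle treated cultures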; conditions: S. cerevisiae cln2 rad14 strain, active compounds read high
# In short: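 Readout is yeast growth inhibition versus vehicle-treated controls, using a strain with cln2 and rad14 alterations exposed to compound.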
# [5] = NCI Yeast Anticancer Drug Screen. Data for the bub3 strain (AID 167); conditions: S. cerevisiae bub3 mutant strain, active compounds read high
# In short: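 Inhibition values come from growth of compound-treated mutant yeast normalised to vehicle-treated controls.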
# [6] = NCI Yeast Anticancer Drug Screen. Data for the mlh1 rad18 strain (AID 175); conditions: S. cerevisiae mlh1 rad18 strain growth inhibition, active compounds read high
# In short: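 Genetically defined yeast (DNA repair-deficient) exposed to compounds; growth inhibition determined relative to vehicle.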
# [7] = at 5.0 µM (retest, dose inferred, filed as 0.5)
# [8] = at 50.0 µM (retest, dose inferred, filed as 5.0)
SMILES,"growth inhibition [1, 7]","growth inhibition [1, 8]",growth inhibition ([1]; at 50.0 µM),"growth inhibition [2, 7]","growth inhibition [2, 8]",growth inhibition ([2]; at 50.0 µM),"growth inhibition [3, 7]","growth inhibition [3, 8]",growth inhibition ([3]; at 50.0 µM),"growth inhibition [4, 7]","growth inhibition [4, 8]",growth inhibition ([4]; at 50.0 µM),"growth inhibition [5, 7]","growth inhibition [5, 8]",growth inhibition ([5]; at 50.0 µM),"growth inhibition [6, 7]","growth inhibition [6, 8]",growth inhibition ([6]; at 50.0 µM)
O=[N+]([O-])C1=Cc2ccccc2S(=O)(=O)CC1,6%,93% (active),92.9% (active),14%,93% (active),92.2% (active),14%,95% (active),92.7% (active),-8%,83% (active),63.5%,-24%,85% (active),90.5% (active),21%,97% (active),97.9% (active)
Nc1ccc(CSc2ccc(Cl)cc2)cc1Cl,-3%,99% (active),37%,-5%,99% (active),3.9%,-6%,98% (active),40.9%,-16%,99% (active),-24.7%,32%,99% (active),4.35%,1%,99% (active),13.7%
CCCCCCCCCCCCCCCCCCOC(=O)Nc1ccc(C)c(NC(=O)OCCCCCCCCCCCCCCCCCC)c1,-11%,-18%,70.2% (active),6%,-1%,60.9%,-6%,-11%,59.8%,0%,-19%,26.4%,-3%,-3%,83.6% (active),-11%,-9%,79.2% (active)
O=C([O][Sb]([O]C(=O)C(Cl)(Cl)Cl)([c]1ccccc1)([c]1ccccc1)[c]1ccccc1)C(Cl)(Cl)Cl,12%,76% (active),41%,7%,56%,29.2%,10%,77% (active),67.1%,-5%,55%,11.9%,6%,76% (active),-69.9%,3%,79% (active),66.7%
CC(C)NC(=O)O/N=C1\CCC2[C@@H]3CC=C4C[C@@H](OC(=O)NC(C)C)CC[C@]4(C)C3CC[C@]12C (some centres not stated),88% (active),77% (active),83% (active),91% (active),67%,83% (active),90% (active),73% (active),92.3% (active),95% (active),75% (active),81.2% (active),83% (active),72% (active),91.2% (active),91% (active),71% (active),92% (active)
CC(=O)Nc1c(Cl)ccc2c1Cc1cc([N+](=O)[O-])ccc1-2,19%,92% (active),91% (active),2%,19%,45.8%,6%,-39%,49.5%,-3%,44%,47.9%,-7%,10%,10.7%,-9%,66%,90.8% (active)
O=C(N/C(=C\c1ccc(Br)cc1)c1nc2ccccc2[nH]1)c1ccccc1,3%,59%,73.4% (active),-17%,27%,95.8% (active),-2%,60%,68%,-6%,41%,66.9%,6%,78% (active),88.4% (active),2%,21%,96.5% (active)
Cc1ccc(Oc2ccc(C(=O)C(CN(C)C)CN(C)C)cc2)cc1,93% (active),98% (active),92.1% (active),93% (active),96% (active),98% (active),95% (active),98% (active),51.4%,75% (active),95% (active),95.6% (active),91% (active),96% (active),96.2% (active),96% (active),96% (active),97.1% (active)
CCOC(=O)/N=C(\N)SCc1ccccc1,21%,3%,10.9%,-4%,-6%,1.05%,13%,-8%,-12.8%,-7%,-8%,-6.25%,0%,-7%,49.5%,-3%,-2%,-5.95%
CCC(c1ccc(OC)cc1)C(O)(CC)c1ccc(OC)cc1 (configuration not stated),-4%,98% (active),99% (active),-7%,99% (active),98.8% (active),-11%,98% (active),98.4% (active),-10%,99% (active),98% (active),11%,99% (active),98.9% (active),-3%,98% (active),98.6% (active)
COC(=O)c1ccccc1NC(=O)C(=O)Cc1nc2c3c(ccc2[nH]c1=O)C(=O)c1ccccc1C3=O,35%,98% (active),85.4% (active),12%,99% (active),25.8%,6%,99% (active),16.2%,5%,98% (active),-26.9%,6%,99% (active),16.3%,16%,66%,66.6%
O=C1c2cccc3cc4ccccc4c(c23)C(=O)N1CCCNCCNCCCN1C(=O)c2cccc3cc4ccccc4c(c23)C1=O,94% (active),98% (active),90.1% (active),96% (active),98% (active),85.2% (active),96% (active),98% (active),86.5% (active),83% (active),98% (active),88% (active),98% (active),98% (active),87.8% (active),94% (active),97% (active),91% (active)
O=c1c(Cc2c[nH]c3ccccc23)coc2ccccc12,0%,95% (active),24.2%,8%,91% (active),7.85%,3%,84% (active),51.1%,10%,92% (active),-69.5%,9%,98% (active),14.1%,0%,95% (active),21.8%
C/C(=N/NC(=S)Nc1ccccc1Cl)c1ccccn1,-1%,19%,70.4% (active),-30%,11%,50.1%,-51%,22%,81.3% (active),3%,5%,78.3% (active),-37%,17%,56.2%,-21%,20%,77.2% (active)
CCc1cccc(CC)c1Nc1nc2c(s1)C(=O)c1ccccc1C2=O,100% (active),99% (active),89.5% (active),100% (active),99% (active),91.9% (active),100% (active),99% (active),92.7% (active),87% (active),98% (active),90.3% (active),100% (active),99% (active),92.2% (active),99% (active),98% (active),90.8% (active)
CN(C)/N=N/c1nc(Cc2ccccc2)[nH]c1C(N)=O,98% (active),98% (active),98.5% (active),16%,99% (active),94.6% (active),38%,99% (active),99.2% (active),29%,99% (active),92.9% (active),67%,99% (active),96.5% (active),99% (active),99% (active),98.8% (active)
COc1ccc(/C=C2/C(=O)ON=C2C)cc1OC,-15%,35%,93.3% (active),-14%,48%,85.5% (active),-14%,48%,89.1% (active),-12%,17%,42.7%,-3%,55%,94.6% (active),-9%,61%,79.2% (active)
O=C1C(Br)=C(C2CCCCC2)C(=O)c2ccccc21,54%,99% (active),101% (active),59%,100% (active),99.7% (active),78% (active),99% (active),99.6% (active),20%,99% (active),100% (active),24%,100% (active),99.5% (active),83% (active),99% (active),99.2% (active)
CC(C)(CCCCC(C)(C)NCC1COc2ccccc2O1)NCC1COc2ccccc2O1 (configuration not stated),3%,73% (active),94.6% (active),-8%,81% (active),96% (active),-10%,64%,96.8% (active),0%,76% (active),95% (active),-15%,79% (active),97.4% (active),2%,74% (active),96.2% (active)

# Source: PubChem BioAssay (NCI)
